Vaccinia mCherry: inhibitors of vaccinia virus infection (mCherry reporter signal) | Vaccinia virus mCherry reporter infection, fluorescence | Potency, µM (series often up to 36.5 µM), inactives show top-dose activity change, negative = inhibition, hits mostly inhibitors | 0.63% of 310,000 active; calls by dose curve; tested in A549 cells; further: potency means the concentration at half of the fitted maximal effect; nearly all actives have a fitted effect of over 35% in size
Lassa entry inh: blocks Lassa virus binding to or entry into cells; Lassa virus pseudotype entry inhibition, cell reporter; Potency, µM (titrated, usually from 37.9 µM), for inactives: top-dose activity change, negative = inhibition, hits mostly inhibitors; 1.2% of 300,000 active; calls by dose curve; tested in HEK293 cells; further: potency means the concentration at half of the fitted maximal effect; nearly all actives have a fitted effect of over 50% in size
MARV entry inh: blocks Marburg virus binding to or entry into cells. 1.8% of 300,000 active. AID 540276. Marburg virus pseudotyped entry inhibition, cell reporter. Potency, µM (doses to about 37.8 µM), for the others: top-dose activity change, negative = inhibition, usual class: inhibitors; calls by dose curve; tested in HEK293 cells; further: potency means the concentration at half of the fitted maximal effect
HCMV antiviral: inhibitors of human cytomegalovirus. HFF cells, HCMV-luciferase reporter, 72 h; stronger effect = lower value. activity change, negative = inhibition, % at 57.5 µM. 4.5% of 410,000 active; in the data active means activity change below about -60%; inconclusive means no clear call, values can overlap the other calls; inactive means above about -39%
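Steps: HFFs plated, 16 h 37C; compounds added; HCMV-luciferase added to MOI 1 PFU/cell; 72 h 37C; OneGlo reagent, 5 min room temperature; luminescence read, normalized to controls.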
FMDV antiviral: antivirals against foot and mouth disease virus; FMDV antiviral cell-based qHTS; Potency, µM (top dose mostly 57.9 µM), for inactives: at the highest dose activity change, negative = inhibition, most hits filed as inhibitors; 1.2% of 410,000 active; AID 1159524; calls by dose curve; tested in HEK293T cells; further: read-out not given here; potency means the concentration at half of the fitted maximal effect; nearly all actives have a fitted effect of over 45% in size
Vaccinia Venus: inhibitors of vaccinia virus (Venus reporter); AID 720580; Vaccinia virus Venus reporter expression, fluorescence; 0.46% of 330,000 active; Potency, µM (series often up to 36.5 µM), for the others: at the highest dose activity change, negative = inhibition, most hits filed as inhibitors; calls by dose curve; tested in A549 cells; further: potency means the concentration at half of the fitted maximal effect; nearly all actives have a fitted effect of over 30% in size
Starred values were filed as active, the others as inactive; i = inactive; u = inconclusive; x = not tested or not shown; + = active, no number; ! = not active in a repeat; [ ] = another dose, or the depositor's remark. Compounds with a hit are over-represented: about 6.5% of the library has one in this group of screens. On the % scale 0 is the no-effect control and ±100 the full control effect.

SMILES | Vaccinia mCherry | Lassa entry inh | MARV entry inh | HCMV antiviral | FMDV antiviral | Vaccinia Venus
CS(=O)(=O)N1CCN(c2ccnc3cc(Cl)ccc23)CC1 | i | -13%[46.1 µM] | 5% | -3 | -14% | -14%
CCn1c2c(c(=O)n3ncc(C(=O)Nc4cccc(Cl)c4C)c13)CN(Cc1ccc(OC)cc1)CC2 | -14%[7.34 µM] | -11%[46.1 µM] | x | u | -11% | -6%
COc1ccc(C(=O)NNC(=S)NC(=O)C(C)(C)C)cc1 | 4µM* | u | u | -31 | -4% | u
O=c1[nH]c2cc3c(cc2cc1C(c1nnnn1C1CCCC1)N1CCSCC1)OCCO3 (centres undefined) | -12% | 1% | u | -79* | 6% | 0%
COc1cc(C2CC(=O)N(Cc3cccc(F)c3)c3ccccc3S2)cc(OC)c1OC (centres undefined) | -30% | x | -13%[46.1 µM] | -95* | 25µM* | -26%
O=[N+]([O-])c1ccc(NN=C(Oc2ccccc2)c2ccc([N+](=O)[O-])cc2)cc1 | -7% | x | x | -70* | -12% | -16%
Cn1c(=O)c(-c2ccc(F)c(F)c2)nc2cncnc21 | x | x | x | x | -7% | x
COC(=O)NCC(c1cccnc1)N1CCN(c2ccccc2F)CC1 (centres undefined) | -17% | x | x | 16 | -19% | 3%
Cc1cc(N2CCN(C(=O)Nc3ccc(F)cc3F)CC2)c2ccccc2n1 | -19% | u | -17% | x | -23% | -11%
Cc1cccc(C2c3[nH]c4ccccc4c3CCN2Cc2cccn2-c2ncccn2)c1 (centres undefined) | i | 11µM* | u | -32 | -6% | 4%
CC1=NN(Cc2ccccc2)C(=O)C1C(c1ccc(Cl)cc1)C(C#N)C#N (centres undefined) | -28% | u | -13% | -23 | 28µM* | -24%
COc1ccc(C(=O)N/N=C(\C)c2cccc(NC(=O)c3ccc(F)cc3)c2)c(OC)c1 | u | 5% | -11% | -61* | 23% | u
COC(=O)CC=C[C@@H](C)[C@@H](C=NOC[C@@H](O)[C@H]1O[C@@H]2OC(C)(C)O[C@H]2[C@@H]1O)OC | x | u | 22%[14.2 µM] | x | x | x
CC12C=C(C=Cc3ccc(Br)cc3)C(C)(C1)C(c1ccc(Br)cc1)CC2=O (centres undefined) | x | 11%[14.3 µM] | -26%[14.2 µM] | x | x | x
NC(Cc1ccc(C(F)(F)F)cc1)c1csc(NC(=O)NCCc2ccccc2)n1 (centres undefined) | u | x | x | -101* | u | 11µM*
O=C(Nc1ccc(C(F)(F)F)cc1)C1CCCN1S(=O)(=O)c1cccc2cccnc12 (centres undefined) | x | u | u | -75* | -28% | x
Cc1cccc2nc(CNC(=O)CN3Cc4ccccc4OC(c4ccccc4F)C3)cn12 (centres undefined) | -3% | x | x | x | 7% | 4%
COCCn1c(=O)c(-c2cccs2)nc2cnc(Oc3cccc(Cl)c3)nc21 | x | x | x | x | -20% | x
Cc1ccc(C(=O)Nc2nccc(-c3cccs3)n2)cc1 | x | -1% | 19% | -6 | 26% | x
CC(=O)N1CCN(Cc2nc3cc(NC(=O)c4ccccc4C)ccc3n2C)CC1 | x | 7% | -7% | 27 | -11% | -14%
COc1ccc([C@H](CC(=O)N2CCOCC2)C(C)C)cc1 | x | x | -1% | x | x | x
CC(C)c1onc(C(=O)N2CCN(c3ccccc3)CC2)c1[N+](=O)[O-] | x | x | x | -2 | u | x
O=C(O)CC(NC(=O)C1c2ccccc2Oc2ccccc21)c1ccc(Cl)cc1 (centres undefined) | x | x | x | -88* | -17% | x
CCc1cc(C(=O)N2CCOc3ccc(CN4CCN(Cc5ccccn5)CC4)cc3C2)no1 | -12% | x | x | x | -14% | 5%
CC1CCCCN1S(=O)(=O)c1cc2c3c(c1)CC(=O)N3CCC2 (centres undefined) | -6% | 6%[46.1 µM] | x | -16 | -9% | -6%
SMILES | Vaccinia mCherry | Lassa entry inh | MARV entry inh | HCMV antiviral | FMDV antiviral | Vaccinia Venus
COc1ccccc1C(=O)Nc1nc(-c2ccc(S(=O)(=O)N3CCOCC3)cc2)cs1 | x | 3.7µM* | 7.3µM* | -95* | 3.2µM* | x
CCc1cc(C(=O)NNC(=O)CCN2CCN(c3ccccc3)CC2)sc1C | x | x | x | -21 | -8% | x
OC1(c2cccnc2)CCN(Cc2ccc3c(c2)CN(Cc2ccc(F)c(F)c2)CCO3)CC1 | -12% | x | x | x | -23% | -11%
COc1ccc(NC(=S)N2CCN(S(=O)(=O)c3ccc(C)cc3)CC2)cc1 | -10% | 5% | 9% | -61* | 53% | -11%
CCOCCCNC(=O)c1cc(=O)n(Cc2cccc(C)c2)c2ccccc12 | -15% | x | u | -62* | -29% | -24%
Cc1ccc(-c2nnc(Nc3cccc(O)c3)c3ccccc23)cc1S(=O)(=O)N1CCN(C)CC1 | -23% | -10%[46.1 µM] | -12%[46.1 µM] | -30 | -18% | -6%
C[n+]1ccc(/C=C/c2ccc(Br)cc2)cc1 | u | -24% | u | -63* | -15% | u
O=C(CN1C(=O)CSc2ccc(S(=O)(=O)N3CCCCC3)cc21)NCc1ccc(F)cc1Cl | -6% | u | x | -17 | -10% | -7%
Cc1cnc(C)c(-c2ccc(F)c3c2OC(CNC(=O)/C=C/c2cccs2)C3)n1 (centres undefined) | -6% | x | x | x | u | -12%
O=C(c1cccnc1)C1CCCN(Cc2ccc3c(c2)CN(C(=O)c2cn4ccccc4n2)CCO3)C1 (centres undefined) | -13% | x | x | x | -12% | -2%
COc1ccc(-c2nnc(SCC(=O)N(Cc3ccccc3)C(C)(C)C)o2)cc1OC | x | u | u | -95* | 11µM* | x
Cc1c(C)c2c(c(C)c1O)CCC(C)(CN1CCN(c3cc(N4CCCC4)nc(N4CCCC4)n3)CC1)O2 (centres undefined) | x | x | 10µM* | x | x | x
O=C(CNC(=S)N(Cc1ccccc1F)C1CCCCC1)NCC1CCCO1 (centres undefined) | -28% | 4.5µM* | u | -61* | 0% | u
CN=C1c2cc3cc(OC)ccc3n2CCN1Cc1ccccc1 | u | u | 11µM* | -28 | -24% | -27%
CCCCC(=O)N1c2ccccc2C(C)(c2ccccc2)CC1(C)C (centres undefined) | 4% | u | -26%[46.1 µM] | -7 | -26% | 9%
CN(C)c1cccc(CNc2nccc3[nH]c(-c4cccc(F)c4)nc23)c1 | x | x | x | -16 | x | x
N=c1ccn(CC(=O)c2ccc(-c3ccccc3)cc2)cc1 | u | u | u | -76* | u | u
CCc1cccc(NC(=O)CCNS(=O)(=O)c2cc(Br)cnc2N)c1 | x | x | x | -77* | 28% | x
Cc1nn(C(C)(C)C)c(C)c1/C=N/OC(=O)Nc1ccc(Cl)c(Cl)c1 | x | x | x | -61* | 0.32µM* | x
N#C/C(=C/c1ccc(Sc2nc3ccccc3[nH]2)o1)c1cccc(Br)c1 | 20µM* | -26% | u | -85* | u | u
O=c1oc(C2(O)CCCCC2)cc2ccccc12 | 5% | x | x | -24 | -13% | -13%
CCN(C)C(=O)C1=COC2=NC(=O)N(Cc3ccccc3C(F)(F)F)CCN12 | x | x | x | -2 | x | x
[N-]=[N+]=Nc1nc2c(N)ncnc2n1C1OC(CO)C(O)C1O (centres undefined) | 8.9µM* | x | x | x | -29% | 13µM*
CC(C)c1nc(N2CCN(C(=O)c3ccco3)CC2)c2c3c(sc2n1)CCCC3 | -13% | u | 18µM* | -9 | x | -30%

Assay outcomes (PubChem BioAssay)
